Experimental data from PubChem BioAssay (NCI).
“And” between values parts separate entries of the source, which are not always exact repeats. Equal values may be shown once. The panel holds about 79,000 compounds, 15% with a hit somewhere; the sample as a whole holds those more often. Unmarked numbers belong to inactive results. The source made the active and inactive calls. Rule as the data show it: active = growth inhibition above about 70%; inactive = the rest.

Key:
[1] = NCI Yeast Anticancer Drug Screen. Data for the rad50 strain (AID 155);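 also: 0% = growth of vehicle-only cultures of the same strain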; settings: S. cerevisiae rad50 strain growth inhibition, active compounds read high; at 50.0 µM unless noted
Method in brief: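 Relative growth inhibition (compound vs vehicle) was measured in yeast with a defined repair-gene alteration.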

[2] = NCI Yeast Anticancer Drug Screen. Data for the mec2-1 strain (AID 157); settings: S. cerevisiae mec2-1 strain, active compounds read high; at 50.0 µM unless noted
Method in brief: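 Cells of the genetically defined mec2-1 yeast strain are incubated with test compound. Inhibition of growth is calculated against vehicle-treated controls.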

[3] = NCI Yeast Anticancer Drug Screen. Data for the sgs1 mgt1 strain (AID 161);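 also: 0% = growth of cultures given vehicle only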; settings: S. cerevisiae sgs1 mgt1 strain, active compounds read high; at 50.0 µM unless noted
Method in brief: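 Mutant yeast exposed to compound; growth scored against vehicle-only wells.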

[4] = NCI Yeast Anticancer Drug Screen. Data for the cln2 rad14 strain (AID 165);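 also: 0% = growth equal to vehicle treated cultures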; settings: S. cerevisiae cln2 rad14 strain, active compounds read high; at 50.0 µM unless noted
Method in brief: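 The screen exposed genetically defined yeast (cln2 rad14) to test compounds and scored growth inhibition relative to vehicle-treated controls.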

[5] = NCI Yeast Anticancer Drug Screen. Data for the bub3 strain (AID 167); settings: S. cerevisiae bub3 mutant strain, active compounds read high; at 50.0 µM unless noted
Method in brief: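 Screening used yeast with an engineered genetic alteration affecting cell cycle control. Compound-exposed cultures were compared with vehicle cultures, and reduced growth was taken as inhibition.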

[6] = NCI Yeast Anticancer Drug Screen. Data for the mlh1 rad18 strain (AID 175); settings: S. cerevisiae mlh1 rad18 strain growth inhibition, active compounds read high; at 50.0 µM unless noted
Method in brief: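 Compound-treated yeast growth, normalised to vehicle controls. Strain bears defined DNA repair mutations.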

SMILES	growth inhibition [1]	growth inhibition [2]	growth inhibition [3]	growth inhibition [4]	growth inhibition [5]	growth inhibition [6]
Cc1nn(C)c(N)c1C#N	-15.9% and 8%	-11.7% and 5.95%	-24.6% and 3.6%	0.3% and 26.9%	-8.45% and -6.5%	-18.2% and -7.45%
CCOCNC(=O)NCC(F)(F)C(F)(F)C(F)(F)C(F)(F)C(F)(F)C(F)(F)C(F)(F)F	-1.55%	-21.5%	-4.6%	-5.5%	-1.65%	12.9%
O=C1C=C(c2ccccc2)C(c2ccccc2)/C1=N/O (centres undefined)	11.3%	-12.9%	2.55%	13.1%	11.9%	-9.85%
Nc1nc(=S)c2c(ncn2CCO)[nH]1	-25.1%	-32.2%	15.3%	3.4%	-16.1%	3.85%
OC1(Cc2ccccc2)CCCCCC1	-2.3%	1.3%	2.15%	-64.7%	-0.95%	1.95%
CO/N=C(/NC(=O)OC)c1ccccc1	10.8%	18.4%	-5%	-20.2%	14.4%	-15.3%
Clc1ccc(-c2cn3c(nc4ccccc43)c(-c3ccccc3)n2)cc1	-7.65%	1.4%	-10.1%	2.35%	-22.5%	-16%
Cn1c2ccc(Cl)cc2c2ccc3c(c21)C(=O)C=CC3=O	-21.9%	-33%	-18.3%	14.2%	-25.2%	-8.05%
CC[O-].CC[O-].CN(C)c1ccc([O-])cc1.CN(C)c1ccc([O-])cc1.[Ti+4]	-29.9%	9.5%	2.2%	20.2%	-9.15%	-1.8%
CCOC(=O)CN1C(=O)/C(=C2\SC(=S)N(CC(=O)OCC)C2=O)SC1=S	19.1%	9.95%	16.1%	7.7%	-3.9%	9.4%
CC(C)C(=O)OC1(CC2CCCCN2C)CCCCC1 (centres undefined)	-3.2%	13.7%	3.95%	-5.8%	5.3%	6.85%
OCC#CC#CCO	-3.7%	-7.45%	8.75%	-1.05%	-15.8%	-1.45%
N#CCCN1CCCC(=O)NC1=O	4.4%	-14.4%	-5.35%	-37.7%	-7.4%	-15.4%
N=C(N)CCNC(=O)C1CCC(N)=N1 (centres undefined)	-4.85%	-17.8%	-13.9%	56.4%	-28.1%	-13.6%
CCOC(=O)C(Cc1c[nH]c2c(N(CCO)CCO)cccc12)(NC(C)=O)C(=O)OCC	-0.45%	-17.2%	16%	21.7%	-5.55%	9.95%
NC(Cc1cc(Br)c(Oc2ccc(O)cc2)c(Br)c1)C(=O)O (centres undefined)	19.8%	12.8%	-9.1%	-0.55%	2.55%	20.9%
COc1cc(N=Nc2c(N)nc(N)[nH]c2=O)c(OC)cc1Cl	-8.45%	3.65%	-8%	5.05%	1.35%	3%
O=Cc1ccccc1OCCOc1ccccc1C=O	8.7%	1.35%	10.2%	-24%	9.4%	19.1%
NC(Cc1c[nH]c2ccccc12)C(=O)O (centres undefined)	4.2% and -1.1%	-7.9% and -8.7%	-13.2% and 6.55%	3% and -1.25%	-28.4% and -2.7%	2.65% and -16.2%
BrCC1CN=C(c2ccccc2)O1 (centres undefined)	-5.55%	-4%	2.65%	-26.1%	1.6%	-2.95%

SMILES	growth inhibition [1]	growth inhibition [2]	growth inhibition [3]	growth inhibition [4]	growth inhibition [5]	growth inhibition [6]
COc1cc(O)c(C(=O)/C=C/c2ccccc2)c(OC)c1	1.05%	-12.1%	27.1%	15.6%	15.1%	-21.4%
c1ccc(C2=NN(c3ccccc3)CC2)cc1	-8.3%	-3.15%	0.4%	9.25%	9.35%	2.05%
CCOC(=O)c1cnc2c(cnn2CC)c1NCC(C)C	-3.15%	21.8%	18.6%	3.15%	85.9% (active)	3.35%
C[N+]1(CCN=C=NC2CCCCC2)CCOCC1	-11.9%	10.8%	16.9%	-12.2%	17.9%	14.4%
O=C1OC(c2ccccc2)=C2CCC3CCCCN1C23 (centres undefined)	-2.15%	-29.7%	12.8%	23.4%	34.6%	9.25%
CCCCC(C(=O)O)N(C)C (centres undefined)	-15.9%	-11.3%	-5.8%	-0.5%	2.4%	-20.4%
O=C(CCC(=O)Nc1ccccc1C(F)(F)F)N/N=C1\C(=N\NC(=O)CCC(=O)Nc2ccccc2C(F)(F)F)C(c2ccc3c(c2)OCO3)Oc2ccccc21 (centres undefined)	19.4%	3.4%	1.15%	-11%	-5.05%	4.55%
CCOC(=O)c1ccc(NC2Oc3cc4c(cc3C(c3cc(OC)c(OC)c(OC)c3)C2C)OCO4)cc1 (centres undefined)	-1.6%	-15.5%	-2.65%	11.4%	-9.8%	-9.55%
COc1ccc(OC(C)C(=O)O)c2c(=O)ccccc12 (centres undefined)	13.9%	10.7%	-5.2%	25.2%	5.7%	22.1%
ON=C(c1ccccn1)c1ccccn1	11.1%	-7.6%	7.05%	4.35%	-8.25%	3.8%
COc1cc2ccc3c4ccccc4cnc3c2cc1OC	8.1%	5.4%	0%	18.2%	13.7%	13.2%
COc1ccc(/C=C2\CNC/C(=C\c3ccc(OC)cc3)C2=O)cc1	34%	1.75%	55.2%	37.5%	15.3%	34.1%
Nc1cc(S(=O)(=O)O)cc2cc(S(=O)(=O)O)cc(S(=O)(=O)O)c12	-31.6%	-51%	-29.6%	-144%	-17.5%	23.4%
Nc1ccc(S(=O)(=O)Nc2cc(C(F)(F)F)cc(C(F)(F)F)c2)cc1	12.9%	16.6%	28.6%	41.6%	10.7%	32%
O=C(O)CCCCC1CCCCC1	53.1%	17.1%	38.8%	17.1%	33.6%	43.1%
CC(C)CCn1c(=O)c2c(ncn2C)n(C)c1=O	21.9%	20.3%	22.9%	10.2%	-0.5%	13.2%
NNC(=O)Cc1ccc(Cl)c2ccccc12	5.8%	-17.9%	3.6%	-75.9%	-5.2%	8.85%
Nc1cc(S(=O)(=O)O)c(O)c2c1C(=O)c1c(O)c(S(=O)(=O)O)cc(N)c1C2=O	-17.6%	-1.75%	-2.55%	-12.8%	-9.35%	-18%
COc1cc(C(=O)c2cc3c(cc2C(=O)O)OCO3)cc(OC)c1OC	-7.6%	0.85%	2.9%	-30.6%	8.5%	-2.05%
